Structures are written as SMILES. Several values for one entry are separate records, joined by “and”; a condition that tells them apart may be missing. Equal entries are not always repeated. More than one record can exist for a structure, and the calls need not agree. Activity calls are given as the source filed them. Rule for the calls: active = hit-call score of the fitted dose curve at least 0.9, where 1 is the maximum; inactive = score below 0.9.

Holding throughout (details): mRNA level, 48 h; actives raise or lower the signal
Read-out in assay [1]: Heat shock 70 kDa protein 1 (HSPA1A), gene 3303
Nature of the assay: LTEA_HepaRG_HSPA1A: Life Technologies and Expression Analysis (LTEA) Assay for Heat shock 70 kDa protein 1 (HSPA1A) using HepaRG (AID 2283502). An outline of the steps:
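HSPA1A expression measured by qRT-PCR with ACTB/GAPDH/POLR2A normalization; curves fitted in both directions relative to DMSO vehicle. Exposure: 48 h in HepaRG cells, duplicate 8-point half-log series from 100 uM, 0.5% DMSO, serum-free induction medium.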

Read-out in assay [2]: Hypoxia-inducible factor 1-alpha (Homo sapiens) (UniProt Q16665)
As to the kind of experiment: LTEA_HepaRG_HIF1A: Life Technologies and Expression Analysis (LTEA) Assay for Hypoxia-inducible factor 1 (HIF1A) Trancription factor using HepaRG (AID 2283503). The method in brief:
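HIF1A transcript level read by qRT-PCR (ACTB, GAPDH, POLR2A normalization) after 48 h chemical exposure of HepaRG cultures. Eight half-log concentrations, top 100 uM, 0.5% DMSO vehicle, duplicates; bidirectional curve fit against DMSO baseline.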

Read-out in assay [3]: 3-Hydroxy-3-Methylglutaryl-CoA Synthase 2 (HMGCS2), HMGCS2 (gene 3158)
Nature of the assay: LTEA_HepaRG_HMGCS2: Life Technologies and Expression Analysis (LTEA) Assay for 3-Hydroxy-3-Methylglutaryl-CoA Synthase 2 (HMGCS2) using HepaRG (AID 2283504). An outline of the steps: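 Expression of HMGCS2 in human HepaRG liver cells is measured by qRT-PCR 48 h after dosing (highest 100 uM, half-log series, 0.5% DMSO). Values come from bidirectional concentration-response fitting with DMSO as baseline.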

Read-out in assay [4]: HGF (gene 3082)
Nature of the assay: LTEA_HepaRG_HGF: Life Technologies and Expression Analysis (LTEA) Assay for Hepatocyte Growth Facto (HGF) using HepaRG (AID 2283505). The method in brief:
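Gain or loss of HGF mRNA in human HepaRG liver cells after 48 h chemical exposure; eight concentrations up to 100 uM with 0.5% DMSO vehicle, quantified by TaqMan qRT-PCR.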

Read-out in assay [5]: Insulin Like Growth Factor 1 (IGF1), IGF1 (gene 3479)
Nature of the assay: LTEA_HepaRG_IGF1: Life Technologies and Expression Analysis (LTEA) Assay for Insulin Like Growth Factor 1 (IGF1) using HepaRG (AID 2283506). The method in brief:
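Expression measured by TaqMan qRT-PCR on a Fluidigm array, with three housekeeping genes for normalisation, after 48 h treatment of HepaRG cells. Top concentration 100 uM with half-log steps, 0.5% DMSO vehicle, bidirectional fit.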

Read-out in assay [6]: Insulin-like growth factor-binding protein 1 (IGFBP1), IGFBP1 (gene 3484)
Nature of the assay: LTEA_HepaRG_IGFBP1: Life Technologies and Expression Analysis (LTEA) Assay for Insulin-like growth factor-binding protein 1 (IGFBP1) using HepaRG (AID 2283508). The method in brief: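 mRNA induction or loss was quantified by qRT-PCR after 48 h chemical exposure of human HepaRG cells, with 0.5% DMSO as vehicle and baseline. Concentration-response over eight points up to 100 uM.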

Read-out in assay [7]: Interleukin 6 (IL6), IL6 (gene 3569)
Nature of the assay: LTEA_HepaRG_IL6: Life Technologies and Expression Analysis (LTEA) Assay for Interleukin 6 (IL6) using HepaRG (AID 2283509). The method in brief:
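Changes in IL6 mRNA, up or down relative to 0.5% DMSO controls, were derived from concentration-response curves in human HepaRG cells treated for 48 h at up to 100 uM, with ACTB, GAPDH and POLR2A as normalizers.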

Read-out in assay [8]: Interleukin 6 Receptor (IL6R), IL6R (gene 3570)
As to the kind of experiment: LTEA_HepaRG_IL6R: Life Technologies and Expression Analysis (LTEA) Assay for Interleukin 6 Receptor (IL6R) using HepaRG (AID 2283510). An outline of the steps:
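IL6R transcript level by qRT-PCR after 48 h chemical exposure (8-point, half-log, max 100 uM, 0.5% DMSO vehicle) of HepaRG cells in serum-free induction medium. Normalized to three housekeeping genes; curves fitted in both directions relative to DMSO.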

Read-out in assay [9]: Potassium channel subfamily K member 1 (KCNK1), KCNK1 (gene 3775)
As to the kind of experiment: LTEA_HepaRG_KCNK1: Life Technologies and Expression Analysis (LTEA) Assay for Potassium channel subfamily K member 1 (KCNK1) using HepaRG (AID 2283511). The method in brief:
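Human HepaRG cultures receive test chemicals for 48 h in 0.5% DMSO, top concentration 100 uM with half-log dilutions. Induction or suppression of KCNK1 mRNA relative to DMSO is derived by bidirectional fitting of qRT-PCR data.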

Read-out in assay [10]: Keratin 19 (KRT19), KRT19 (gene 3880)
As to the kind of experiment: LTEA_HepaRG_KRT19: Life Technologies and Expression Analysis (LTEA) Assay for Keratin 19 (KRT19) using HepaRG (AID 2283512). An outline of the steps: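 Gene-expression endpoint in the human liver line HepaRG after 48 h exposure to up to 100 uM test chemical with 0.5% DMSO vehicle; KRT19 mRNA by qRT-PCR, analyzed bidirectionally versus DMSO.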

Read-out in assay [11]: JUN Transcription Factor, JUN (gene 3725)
As to the kind of experiment: LTEA_HepaRG_JUN: Life Technologies and Expression Analysis (LTEA) Assay for JUN Transcription Factor using HepaRG (AID 2283513). The method in brief:
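mRNA measured by TaqMan qRT-PCR after 48 h chemical exposure of HepaRG cultures; normalization to three housekeeping genes. Duplicate eight-point half-log curves from 100 uM in 0.5% DMSO; gain or loss fitted against DMSO baseline.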

Read-out in assay [12]: Lipase C (LIPC), LIPC (gene 3990)
As to the kind of experiment: LTEA_HepaRG_LIPC: Life Technologies and Expression Analysis (LTEA) Assay for Lipase C (LIPC) using HepaRG (AID 2283514). The method in brief:
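In this multiplexed gene-expression screen, human HepaRG cultures received test chemicals for 48 h across eight concentrations with 100 uM highest, in duplicate. Values reflect LIPC mRNA induction or suppression versus DMSO vehicle, from normalized qRT-PCR.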

Read-out in assay [13]: Lipoprotein lipase (LPL), LPL (gene 4023)
Nature of the assay: LTEA_HepaRG_LPL: Life Technologies and Expression Analysis (LTEA) Assay for Lipoprotein lipase (LPL) using HepaRG (AID 2283515). The method in brief:
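Concentration-response testing used half-log steps from 100 uM in 0.5% DMSO on human HepaRG cells, 48 h, duplicate wells. Phenobarbital 1 mM served as induction control; LPL mRNA was normalized to ACTB, GAPDH, POLR2A.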

Read-out in assay [14]: MicroRNA 122 (MIR122), gene 406906
Nature of the assay: LTEA_HepaRG_MIR122: Life Technologies and Expression Analysis (LTEA) Assay for MicroRNA 122 (MIR122) using HepaRG (AID 2283516). Note: the transcript read is the microRNA miR-122. The method in brief: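 Expression measured by microfluidic qRT-PCR with three housekeeping genes for normalisation, after 48 h treatment of HepaRG cultures. Eight concentrations (top 100 uM, half-log steps, 0.5% DMSO vehicle) in duplicate; gain or loss fitted relative to vehicle.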

Read-out in assay [15]: matrix metalloproteinase-10 (MMP10), MMP10 (gene 4319)
As to the kind of experiment: LTEA_HepaRG_MMP10: Life Technologies and Expression Analysis (LTEA) Assay for matrix metalloproteinase-10 (MMP10) using HepaRG (AID 2283517). An outline of the steps: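 In differentiated HepaRG cultures kept in 0.5% DMSO, test chemicals act for 48 h over an eight-point range with a top dose of 100 uM. Expression is then quantified by TaqMan RT-PCR against ACTB, GAPDH and POLR2A.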

Read-out in assay [16]: MYC, MYC (gene 4609)
As to the kind of experiment: LTEA_HepaRG_MYC: Life Technologies and Expression Analysis (LTEA) Assay for MYC using HepaRG (AID 2283518). An outline of the steps: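 Cells are thawed, plated and cultured 48 h, then treated for 48 h with test chemicals (eight half-log concentrations from 100 uM, 0.5% DMSO vehicle). RNA is isolated and MYC expression quantified by qRT-PCR against three housekeeping genes.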

Read-out in assay [17]: matrix metalloproteinase-3 (MMP3), MMP3 (gene 4314)
As to the kind of experiment: LTEA_HepaRG_MMP3: Life Technologies and Expression Analysis (LTEA) Assay for matrix metalloproteinase-3 (MMP3) using HepaRG (AID 2283519). The method in brief: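 Human liver HepaRG cultures received chemicals (top concentration 100 uM, 0.5% DMSO) for 48 h in duplicate. MMP3 mRNA induction or loss was then assessed via TaqMan qRT-PCR with housekeeping-gene normalisation.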

Read-out in assay [18]: Paternally Expressed 10 (PEG10), PEG10 (gene 23089)
Nature of the assay: LTEA_HepaRG_PEG10: Life Technologies and Expression Analysis (LTEA) Assay for Paternally Expressed 10 (PEG10) using HepaRG (AID 2283520).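 For AC50: differentiated HepaRG human liver cells in serum-free induction medium with 0.5% DMSO; PEG10 transcript by qRT-PCR normalised to ACTB GAPDH and POLR2A.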 The method in brief:
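PEG10 transcript measured by Fluidigm qRT-PCR, normalized to three housekeeping genes, in HepaRG cells treated 48 h (highest 100 uM, half-log steps, 0.5% DMSO vehicle). Cells plated 48 h before switching to serum-free induction medium.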

Read-out in assay [19]: Protein phosphatase 2A (PPP2R4), PTPA (gene 5524)
Nature of the assay: LTEA_HepaRG_PPP2R4: Life Technologies and Expression Analysis (LTEA) Assay for Protein phosphatase 2A (PPP2R4) using HepaRG (AID 2283522). An outline of the steps: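 Expression was quantified by Fluidigm qRT-PCR normalised to three housekeeping genes after 48 h treatment. Human HepaRG cells received an 8-point series from 100 µM downward by half-logs, in duplicate with 0.5% DMSO vehicle and 1 mM phenobarbital as induction control.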

Read-out in assay [20]: Phosphatase and tensin (PTEN), PTEN (gene 5728)
As to the kind of experiment: LTEA_HepaRG_PTEN: Life Technologies and Expression Analysis (LTEA) Assay for Phosphatase and tensin (PTEN) using HepaRG (AID 2283523). The method in brief: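 Expression of PTEN is quantified in the human liver line HepaRG following two days of dosing (top concentration 100 uM, half-log dilutions, 0.5% DMSO). Values derive from bidirectional curve fitting relative to DMSO controls.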

Sequence of Hypoxia-inducible factor 1-alpha (Homo sapiens) (Q16665 whole entry, looked up): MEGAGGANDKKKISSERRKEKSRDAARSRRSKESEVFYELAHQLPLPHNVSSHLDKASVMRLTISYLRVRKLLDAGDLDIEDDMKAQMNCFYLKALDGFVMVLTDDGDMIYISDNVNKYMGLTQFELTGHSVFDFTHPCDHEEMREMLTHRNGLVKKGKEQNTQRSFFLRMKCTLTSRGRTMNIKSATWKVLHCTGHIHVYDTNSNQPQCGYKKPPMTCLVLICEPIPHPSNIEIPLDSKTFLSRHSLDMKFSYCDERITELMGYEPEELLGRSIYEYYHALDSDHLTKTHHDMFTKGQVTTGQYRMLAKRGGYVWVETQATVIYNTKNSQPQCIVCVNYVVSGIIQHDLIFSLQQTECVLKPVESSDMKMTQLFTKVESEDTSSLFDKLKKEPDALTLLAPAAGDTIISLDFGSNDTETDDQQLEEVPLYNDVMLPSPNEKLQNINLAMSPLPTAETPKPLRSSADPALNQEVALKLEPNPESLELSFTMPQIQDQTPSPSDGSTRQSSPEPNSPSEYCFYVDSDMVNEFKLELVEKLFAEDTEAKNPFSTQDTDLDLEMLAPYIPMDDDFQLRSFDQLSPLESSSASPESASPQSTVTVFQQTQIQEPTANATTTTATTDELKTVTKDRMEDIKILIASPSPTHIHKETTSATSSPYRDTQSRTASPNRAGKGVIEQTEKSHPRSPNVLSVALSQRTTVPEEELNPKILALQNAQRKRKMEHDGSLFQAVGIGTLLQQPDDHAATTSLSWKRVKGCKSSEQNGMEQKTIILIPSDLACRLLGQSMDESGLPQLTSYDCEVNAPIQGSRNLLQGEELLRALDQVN

Turning to `COc1cc(-c2ccc(N)c(OC)c2)ccc1N`, the AC50 in assay [1] is 75 µM (active); in assay [3] it was 42.7 µM (active); in assay [5], 39.4 µM (active) and 34.4 µM (active); in assay [6], 86.9 µM (active); in assay [7], 13 µM (active); in assay [10] it was 42.3 µM (active). The half-maximal activity concentration (AC50) is 50 µM (active) in [11]; 50 µM (active) in assay [12]; 79.7 µM (active) in assay [14]; 50 µM (active) in assay [16]; 39.3 µM (active) and 2.3 µM (active) in assay [17]; 50 µM (active) in assay [18]. Further, the outcome in assay [1], in assay [2], in assay [3], in assay [4], in assay [6] and in assay [7] was inactive. The call in assay [8], in assay [9], in assay [10], in assay [11], in assay [12] and in assay [13] was inactive. Further, the compound was called inactive in assay [14], in assay [15], in assay [16], in [19] and in [20].
On to `C=C(C)C(=O)[O][Sn]([CH2]CCC)([CH2]CCC)[CH2]CCC`, for which the AC50 was 89.6 µM (active) in [1]; 5.19 µM (active) in [2]; 2.69 µM (active) in assay [3]; 72 µM (active) in assay [4]; 1.2 µM (active) in assay [5]; 2.66 µM (active) in [6]. Further, the concentration at half-maximal activity (AC50) in [7] was 3.28 µM (active); in assay [11], 6.54 µM (active); in assay [12], 2.37 µM (active); in [13] it was 6.44 µM (active); in assay [16] it was 2.77 µM (active); in assay [20], 15.8 µM (active). Further, the compound was classed as inactive in [8], in [9], in [10], in assay [14], in assay [15] and in assay [17]. Besides, the call in [18] and in assay [19] was inactive.
Consider `CCC(=O)C(CC(C)N(C)C)(c1ccccc1)c1ccccc1` (centres undefined), for which the compound was called inactive in assay [1], in [2], in [4], in assay [5], in assay [6] and in assay [7]. Besides, the compound was classed as inactive in [8], in [9], in [11], in assay [12], in assay [13] and in [14]. For the same compound, the compound was classed as inactive in assay [15], in assay [16], in assay [17], in assay [19] and in assay [20]. Further, the AC50 in assay [3] is 36.2 µM (active); in assay [10], 18.9 µM (active); in assay [18], 26.3 µM (active).

Usually AC50 stands for the concentration at which the activity in the assay is half-maximal.

For the origin of these results see PubChem BioAssay (EPA / NIEHS).
